Measured values published in the supplement of paper PMC3334620.
Over roughly 33,000 sequences, “E-score (-0.5 to 0.5)” has its median near -0.0034; the highest 2% begin near 0.25. What follows is part of a selection rich in the highest values, with near analogues and random picks from the rest.

Each sequence was assayed against T1, Yap3 (UniProt P38749) (assay: PBM E-score (8-mer binding enrichment) (E-score (-0.5 to 0.5)); higher = stronger / more preferred TF binding). Settings: protein concentration: 100 nM; construct: GST-full length.
T1 sequence: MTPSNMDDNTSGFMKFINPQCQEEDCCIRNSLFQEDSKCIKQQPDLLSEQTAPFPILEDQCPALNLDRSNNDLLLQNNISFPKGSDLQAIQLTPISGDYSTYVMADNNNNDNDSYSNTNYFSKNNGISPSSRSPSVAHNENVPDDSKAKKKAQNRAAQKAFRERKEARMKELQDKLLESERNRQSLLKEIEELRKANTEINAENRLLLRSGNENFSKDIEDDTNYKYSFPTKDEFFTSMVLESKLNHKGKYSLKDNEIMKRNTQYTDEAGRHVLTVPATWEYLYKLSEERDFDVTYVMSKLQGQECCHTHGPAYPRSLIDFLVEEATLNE
Method in brief: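 For each ungapped eight-base word taken together with its reverse complement, the Universal PBM Analysis Suite assigned an E-score. Binding data came from GST-tagged yeast transcription factors, applied at about 100-200 nM, on universal all-10-mer Agilent arrays made double-stranded by primer extension. Fluorescent anti-GST marked bound protein, and scans were normalised with masliner.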

Sequence | PBM E-score
CGATGGGC | -0.18
AAATTATC | 0.251
ACAATACA | 0.0763
CCCCCTAA | -0.291
CTAATTAC | 0.253
ACAGATGG | 0.00201
ATGGCCAA | -0.114
AGTGCATA | -0.0677
TTAAAGAA | 0.19
CCCACACA | -0.0183
AACAAATA | 0.25
AATTTAAG | 0.106
CAATACAA | 0.187
ATTTTAAA | 0.282
AAGCGGAC | -0.025
TAGGTCAA | 0.0932
ATCTCTCA | 0.15
CTAATGGA | -0.0109
CATCGCAC | -0.0244
TGTAATAA | 0.242
AGATGATA | 0.08
ATCTTGCA | 0.151
AAATATTT | 0.249
GCAAACAC | -0.0377
TCGGAAAA | 0.275

Sequence | PBM E-score
TACAGCTA | -0.115
ATATATTA | 0.32
ACTTACGA | 0.315
AGATCGCG | 0.0544
AATTAATT | 0.211
AATAAAAC | 0.315
GAATATAA | 0.195
ACTATTTC | 0.224
AATAATAT | 0.337
ATCATAAG | 0.247
AAATTTCA | 0.0121
ACGCGAGT | 0.087
AAACATAT | 0.305
GAAATCAA | 0.0981
GGCTTATA | -0.00779
AAATACAA | 0.197
CAAACTCC | -0.0365
CATTTTAG | 0.121
TACTAACA | 0.294
AGTAAAAA | 0.208
CACAGTAG | 0.0618
ACTAGTTG | -0.0214
AACGAACG | -0.00775
CGGGTGGC | -0.289
AAATAATC | 0.0637

Sequence | PBM E-score
CCTTTGGA | -0.218
ACTTTACC | 0.149
GCAACATA | 0.0566
AAAATTTA | 0.0414
AGATATAA | 0.211
AGTTTGCC | 0.175
AAAAGTAG | 0.105
ATTAACTC | 0.193
GCGCTCAA | -0.131
ACTAATTC | 0.178
CATTCAAC | -0.065
ACCTCTGG | -0.158
ATCGTAAG | 0.137
GGAGCAAA | 0.016
AGACAATG | 0.0142
AAATATAA | 0.275
AACGGATG | -0.101
ACAAATTG | 0.173
GAAATACC | 0.0809
GCAATTAC | 0.102
CGTTTTAA | 0.126
TATAGAAA | 0.0802
GATGATTA | 0.0319
AATTCGCC | 0.125
AATAATGT | 0.233

Sequence | PBM E-score
AAAAAACG | 0.315
AATAAAAA | 0.27
ATACGTCA | 0.0839
GGACATGA | -0.0945
GGTCCACC | -0.329
CGACTACA | 0.0886
AAATCACC | 0.235
CCAGTCTC | -0.22
CCCCGTCG | -0.309
AAATTACC | 0.235
ACTATATA | 0.328
AAACTAAA | 0.261
CTTTAATA | 0.285
CAAATTAG | 0.122
AGACAAAA | 0.0827
AGCTGAAA | -0.101
CACATGTA | 0.109
CTTGTTAC | 0.0269
AGATTACC | 0.155
ACCATATC | 0.0587
GGTTTTCA | 0.0332
TCGGGGAA | 0.0864
CATACACC | 0.0314
ATACATAT | 0.286
AATCGCGT | 0.156

Sequence | PBM E-score
AGGGAGTC | -0.235
GTTGGTAA | 0.149
TACAAATA | 0.299
CATAATAC | 0.24
GAGTGGAA | 0.0318
TTACTAAA | 0.401
AGTAACGA | -0.0656
ACGCGCGC | 0.181
CCGCGCTA | 0.137
AATTCACA | 0.238
ACTAATTA | 0.362
ACATAAGA | 0.185
GAAGCCTC | -0.198
CAAATATA | 0.0799
CAAAGTCA | 0.0697
ATTATCGA | 0.132
TAAGTAGA | 0.109
CACAACAC | 0.173
TCATATAA | 0.203
GATATTCA | 0.0491
ACAAAAAG | 0.239
AAACATAC | 0.0457
AAGTTGCC | -0.0508
GTGAGGCA | 0.0355
GTACGTTA | 0.256

Sequence | PBM E-score
GAACGGAA | 0.0365
CAATTCCA | -0.102
GAACGGTA | 0.083
TGGTAGAA | -0.0125
AGTATAAA | 0.304
AAGATACA | 0.262
AGAGGAAG | -0.0758
ACACCATA | 0.164
GAATAAGA | 0.109
GCCAATTA | 0.193
GTCCGTTA | 0.107
CCTTATTC | 0.0232
ATTCATTA | 0.174
AACGTAAC | 0.201
CTTAGTAC | 0.0262
GCACGTAA | 0.0393
TACATACA | 0.209
GTAATAAA | 0.266
TCTTCAAA | 0.0414
CCGATCAG | -0.00295
CAAATCAA | 0.267
AAAAATTT | 0.145
AACTGCTA | 0.00439
TATAGTAA | 0.27
ATTCGTTA | 0.25

Sequence | PBM E-score
AATACGTC | 0.188
ATAATTCA | 0.282
ATATATCA | 0.118
CATATAAA | 0.183
GAATTTCC | 0.277
CGTGTGTA | 0.172
GTGTCGAA | -0.0549
GACATACA | 0.256
CATGTGGC | 0.0138
ACGTAAGA | 0.23
AGTAATTC | 0.235
CAAGAAAC | 0.197
CAGCGACG | -0.0734
ACCAGGTG | -0.245
ATAACCTG | -0.0425
AACCAGGC | -0.00725
ATAAGAAT | 0.207
ATTAAAAA | 0.285
ACGGAAAA | 0.107
AAGAAAAT | 0.273
CTCCTACC | -0.275
AGTAGAAG | 0.0935
ATTGTCCG | 0.216
GATGAGAA | 0.0962
CCGCCTAA | -0.155

Sequence | PBM E-score
CAGAGTTA | -0.0557
GGGCCACC | -0.256
AGGAAGAT | 0.13
CCAACAGC | 0.0293
AAAGGTCG | -0.0514
GGGTAAAC | 0.0445
ATTGGTAA | 0.304
ATGAAAAG | 0.122
CATAAAAC | 0.0691
ATCCCATA | -0.106
ATAAACAA | 0.279
GACTGAGC | -0.255
CTTGTTTA | 0.0644
CACCACGG | -0.366
GGAAGGTA | -0.0252
GGATATTA | 0.0994
ATATTTAA | 0.339
CTGTAACA | -0.0647
CACATTAC | 0.276
ATTTTATA | 0.331
AGACCATA | 0.156
ATCATTAA | 0.207
GATAGACA | 0.0506
AGCAAGAT | 0.14
ATGGTGGA | -0.062

Sequence | PBM E-score
AGTAAATA | 0.26
ATGATTAG | 0.124
GTATAAGA | 0.0832
CTCGGTAA | 0.053
GGTCTAGA | -0.104
AAGATGAT | 0.0727
ATATGGAC | 0.0106
AGAATCGG | -0.0519
CTCGCGAC | 0.068
CAACATAC | 0.0807
CCGGAAAA | 0.106
ATCCAAAG | 0.165
CTCAGTTA | -0.0635
TAATATAA | 0.344
TCCTTCAA | 0.026
AATGGAAG | 0.105
ACTAAGAC | -0.0709
AAATATTG | 0.269
CCAATTTA | 0.258
ATAATGGA | 0.188
AGTCGACC | -0.0691
ATGCGCAT | 0.315
ATCATAAA | 0.193
GACAGAAA | 0.183
TTATATAA | 0.418

Sequence | PBM E-score
TATAATCA | 0.265
CGTATTAC | 0.231
CATTACAA | 0.28
AAAGAAAT | 0.26
CGTATTAG | 0.152
TGGGGACA | -0.0974
ATACCCAG | -0.0813
ATTAGGTC | 0.286
CATAGTAA | 0.198
CTATGATC | -0.0167
CTTATTGC | 0.0255
TCTATAAA | 0.111
GTTATAAA | 0.283
GCATTTTA | 0.227
ATTAGGTA | 0.167
AGCGAGCC | -0.122
CAGCACAC | -0.173
AACCTAAA | 0.142
AATAAGAG | 0.195
AAAGAGCA | 0.132
GAAAGATA | 0.217
AAGGTCAT | -0.047
CATAGTTA | 0.0154
CTATGGAG | -0.0464
CAGTTAGG | 0.149

Sequence | PBM E-score
AACCATAC | 0.0832
AATCAACC | -0.0555
CCTTTGTA | -0.135
GCTACTAA | 0.138
GCGCGCTA | 0.257
CATAATAG | 0.189
AGTAATTG | 0.164
ACAGGTCG | -0.0506
CAAGTATA | -0.0229
ATTATTAA | 0.378
GGAATCTA | 0.0443
TGTTCTAA | 0.256
ATTATAAT | 0.319
GGAGCCTA | -0.0407
GGGCTCCA | -0.262
CCTCAAAC | 0.0235
TCCTCTCA | 0.0272
ACATGTAG | 0.302
CTATATCA | 0.264
ATTACGCC | 0.0197
CACATAAG | 0.053
ATACGTAC | 0.0322
CGTAATAA | 0.29
CATCCTTA | -0.00117
GCCAAGAC | -0.195

Sequence | PBM E-score
AACTGATT | -0.0243
ACTAGCAT | -0.0172
ACAGAGGA | -0.00698
ATATCATA | 0.271
CGTAATCA | 0.349
GCAGATCC | 0.0102
GTCCCTTA | 0.179
CAAGGGTC | -0.0382
ACATTACA | 0.131
AATTAATA | 0.353
GGATCAAA | 0.111
AGAGAAAT | 0.142
TAAAATAA | 0.0792
TATATAAA | 0.274
GTGACTCA | 0.0409
AGATTATG | 0.129
ATTCGTAA | 0.292
AGCATTCG | -0.106
ACAAAAAT | 0.298
ACGCTGAA | -0.00885
GGCGCTGA | -0.124
CATAAAGG | 0.00277
ATTGCAAT | 0.283
CACAACTA | 0.262
AACACGAT | 0.0988

Sequence | PBM E-score
CATAATTA | 0.316
AGTAGTGG | 0.0946
CCAAAATA | 0.211
CAAGTTCA | -0.00101
CATATAGC | 0.233
CTATACAA | 0.189
GAACAAAA | 0.346
GATTAAGA | 0.193
AAAGTGCT | 0.0686
CGATAGAA | 0.0788
ATAATTAT | 0.302
AAGTATAT | 0.135
CTATATTC | 0.151
ATAATGTA | 0.292
TAAATTTA | 0.26
ATAAAGTG | 0.271
AGCCAGGA | -0.0633
ACAAGCGC | 0.0537
CCAACATC | -0.011
AATATCAT | 0.277
AAATTAGT | 0.283
TCCTTTCA | 0.062
ACCCTGCA | 0.122
AGACGTCA | -0.0966
ACGGTTGC | -0.0961

Sequence | PBM E-score
AAAAATTG | 0.0568
AAAACTAT | 0.182
AAGAACAG | 0.0639
GCCAATCA | -0.169
CATAATCA | 0.271
AAAGGGCG | -0.0936
CGTTCATA | -0.0126
CCTAATAA | 0.146
CCTGAACG | -0.154
CTATTCAC | 0.133
CCTTATGA | 0.113
GCAGAGAC | -0.322
AAATTAGA | 0.201
GTCTGCAA | -0.0254
ACCCGGGT | -0.12
CTCTAATC | -0.0693
GTACATAA | 0.135
CCTACACG | -0.251
TAGATGAA | 0.082
